This is an account of results in PubChem BioAssay AID1345083 (National Center for Advancing Translational Sciences (NCATS), 2018).

Each structure is given as a SMILES string. About 6,200 (6.6%) of roughly 94,000 compounds were called active. About 31% were inconclusive and are not listed. For the sample, actives were picked, then their nearest neighbours and some compounds at random. A number with no mark means an inactive call. The call rests on the fitted dose curve; in most records, active means well fitted inhibition curve with a large enough effect; inconclusive means small, poorly fitted or top-dose-only effect; inactive means flat fitted curve, though single readings scatter.
On the % scale 0 is the no-effect control and ±100 the full control effect; potency means the concentration at half of the fitted maximal effect.

The test can be described thus: Cytotoxic Profiling in HEK 293 Cell Line of Diverse Libraries Using Quantitative High-Throughput Screening. Further: nearly all actives have a fitted effect of over 60% in size. The settings on record: HEK 293 viability, ATP luminescence (CellTiter-Glo), 48-72 h; series mostly up to 115 µM; activity change, negative = cytotoxicity: at the top concentration. The procedure, abridged: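 qHTS cytotoxicity; HEK 293, 250 cells/well; compound pinned; 48 or 72 hr, 37 degree Celsius, 5% CO2, 95% humidity; CellTiter-Glo, 10 min RT; luminescence (ATP).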
On to `O=C(NCc1ccccc1)c1ccc2nc(-c3ccnc(Cl)c3)oc2c1`, for which the “activity change, negative = cytotoxicity” value was -0.349% [at 172 µM].

`C[C@@H](NC(=O)C1=C[C@@H](NC(=O)CC2(CC(=O)O)CCCC2)[C@@H](O)[C@H](O)C1)C(N)=O`: the “outcome” value is “inactive [at 172 µM]”.

Consider `N[C@@H]1CCN(Cc2cccc(Oc3ccc(F)cc3)c2)C[C@H]1O`, for which the Potency is 79.4 µM (active).

With `COc1ccccc1-c1ccc(C(=O)O)cc1`, the “activity change, negative = cytotoxicity” value is -1.49% [at 172 µM].

As for `N#Cc1cccc(-c2c(C(=O)NCc3ccc(F)cc3)nc3sccn23)c1`, the “activity change, negative = cytotoxicity” value is -4.66% [at 172 µM].

Regarding `COCc1cccc(C(=O)N2CC[C@@](C)(O)[C@@H](O)C2)n1`, the compound was called inactive.

With `Cn1ncc2c(C(=O)NC3CCCCC3)cc(-c3cccnc3)nc21`, the “activity change, negative = cytotoxicity” value is -18.9% [at 172 µM].

`CC(=O)Nc1cccc(OCC2CN(Cc3cccc(C(F)(F)F)c3)C(=O)c3c(ccnc3-c3ccc(OCC(=O)O)cc3)O2)c1` (stereo unspecified): the “activity change, negative = cytotoxicity” value was -9.98%.

Regarding `COCc1ccc2c(c1)c(OC(C)(C)C(=O)N1CCN(C)CC1)nn2Cc1cccnc1`, the “outcome” value was “inactive [at 172 µM]”.

As to `CN1C[C@H](NS(C)(=O)=O)CCC[C@@H](C(=O)N(C)Cc2cccnc2)CC1=O`, the “activity change, negative = cytotoxicity” value was 1.06% [at 172 µM].

`N#Cc1ccc(C(=O)N2C[C@@H]3C[C@H](C2)c2ccc(-c4ccc(OC(F)(F)F)cc4)c(=O)n2C3)cc1`: the “activity change, negative = cytotoxicity” value is -16.7%.

On to `CN(C)c1ccc(CNCC2(COc3ccc(S(C)(=O)=O)cc3)C[C@@H](O)[C@@H](O)C2)cc1` (stereo partly specified), for which the “activity change, negative = cytotoxicity” value was -21%.

In the case of `Cc1cnc(CC2CCN(S(=O)(=O)c3ccc(C#N)cc3)C2)n1Cc1ccccc1` (stereo unspecified), the Potency is 44.7 µM (active).

`CS(=O)(=O)N1C[C@H]2CCN(C(=O)c3ccncc3F)C[C@H]21`: the outcome was inactive.

`Cc1ccc(OCCC2CCN(C(=O)CCN3C(=O)NC(C)(C)C3=O)C2)cc1` (stereo unspecified): the result was inactive.

As for `CCn1cnnc1CC1CCN(C(=O)C2CCN(Cc3nc(-c4cccc(C)c4)oc3C)CC2)CC1`, the “activity change, negative = cytotoxicity” value was -24.6%.

Take `CC(=O)N1CCC(N2CCC[C@H]2c2nc(-c3ccc(-c4cncnc4)nc3)no2)CC1`: the “activity change, negative = cytotoxicity” value was -10.2% [at 172 µM].

With `O=C1CC(c2nc(-c3ccc4nc[nH]c4c3)no2)CN1Cc1ccncc1` (stereo unspecified), the “activity change, negative = cytotoxicity” value was 1.22%.

Turning to `COc1c(F)cccc1CN1CCOc2cc([S+](=O)([O-])N(C)C)ccc2C1`, the Potency is 79.4 µM (active).

For the compound `CN(CCO)CC1(O)CCCN(Cc2ccccc2F)C1=O` (stereo unspecified), the “activity change, negative = cytotoxicity” value is -25.7%.

As to `CNc1nc(C(=O)NCc2ccc3[nH]c(-c4ccc(F)cc4)c(C)c3c2)cs1`, the Potency was 39.8 µM (active).

For `O=C(NC1CCc2nnc(C3CC3)n2CC1)c1ccco1` (stereo unspecified), the “activity change, negative = cytotoxicity” value was -27.7%.

Consider `Cc1nc(-c2ccccc2OC2CN(S(=O)(=O)c3c(C)noc3C)C2)no1`, for which the “activity change, negative = cytotoxicity” value was 3.92%.

In the case of `Cc1ccc(OCC(=O)NCc2cccnc2N2CCOCC2)cc1`, the “activity change, negative = cytotoxicity” value is -16.7%.

In the case of `COc1ccc(CN2CCCC(c3[nH]ccc3C(N)=O)C2)cc1Cn1ccnc1` (stereo unspecified), the “activity change, negative = cytotoxicity” value was 2.51%.

As to `COc1ccc(CC(=O)N2CCC(Cc3nc(-c4cnccn4)no3)CC2)cc1Cl`, the “activity change, negative = cytotoxicity” value was -8.58%.

As for `CC(C)(CC(=O)O)CC(=O)N[C@H]1CO[C@H]2[C@@H]1OC[C@@H]2n1nnnc1-c1ccccc1`, the “activity change, negative = cytotoxicity” value was -5.18% [at 172 µM].

Regarding `CCNC(=O)O[C@@H]1CO[C@H]2[C@@H]1OC[C@@H]2NC(=O)c1cccc(C(=O)OC)c1`, the “activity change, negative = cytotoxicity” value was -4.88% [at 172 µM].

Regarding `CNC(=O)CN(C)C(=O)[C@@H]1CN(c2ncccn2)C[C@H]1COC`, the “activity change, negative = cytotoxicity” value is -1.47%.

`Cc1cc(C(=O)N2CCCCC2c2noc(COc3ccc(F)cc3)n2)nn1C` (stereo unspecified): the “activity change, negative = cytotoxicity” value was -29.3%.

Consider `COCCNC(=O)c1ccc(CC2CCNCC2)cc1`, for which the “activity change, negative = cytotoxicity” value is -45.9%.

Turning to `Cc1noc(C)c1S(=O)(=O)N1CCC(c2noc(-c3ccccn3)n2)C1` (stereo unspecified), the “activity change, negative = cytotoxicity” value was -0.0231%.

Turning to `O=C(NC1CCCCC1)C1CN(C(=O)c2ccccc2F)CC12CCOCC2` (stereo unspecified), the “activity change, negative = cytotoxicity” value is 0.348%.

With `CC(=O)N1CCC(C2CCN(C(=O)CCCc3nc4ccccc4[nH]3)C2)CC1` (stereo unspecified), the “activity change, negative = cytotoxicity” value is -4.93%.

Turning to `COc1ccccc1-c1ccc(CN2CCC(NC(=O)c3ccc(Cl)nc3)C2)cc1` (stereo unspecified), the Potency is 50.1 µM (active).

Consider `Cn1ncc2c(C(=O)NCc3ccc4c(c3)OCO4)cc(-c3ccc(Cl)nc3)nc21`, for which the “activity change, negative = cytotoxicity” value is -2.46%.

Take `O=C(c1cn2cc(-c3cccnc3)sc2n1)N1CCCCC1`: the “activity change, negative = cytotoxicity” value is -5.61%.

Consider `Cc1cc(C)cc(-c2ccc(CN3CCCC(NC(=O)c4ccccc4)C3)cc2)c1` (stereo unspecified), for which the Potency is 28.2 µM (active).

On to `N#Cc1ccc(S(=O)(=O)N2CC(n3cc(C(=O)NCc4ccccc4)nn3)C2)cc1`, for which the Potency was 50.1 µM (active).

As to `CCCCc1cc(C[C@H]2CNCC[C@H]2CC(=O)N2CCC(n3c(=O)[nH]c4ccccc43)CC2)no1`, the “activity change, negative = cytotoxicity” value was 3.67%.

As to `CN(CCc1ccccn1)[C@@H]1[C@H](O)[C@H](CO)O[C@@H]1CNS(=O)(=O)c1cccs1`, the “activity change, negative = cytotoxicity” value is 3.52%.

Take `CN1c2cc(C(=O)Nc3ccccc3)ccc2C(=O)N2CCCCCC21` (stereo unspecified): the Potency was 79.4 µM (active).

With `COCCCNc1cc(-c2ccsc2)nc2c(C)noc12`, the “activity change, negative = cytotoxicity” value is -25.3% [at 172 µM].

Take `COc1ccccc1CN1CCc2nc(C3CC3)nc(-c3ccc(O)cc3)c2CC1`: the Potency was 44.7 µM (active).

On to `CN1CC(=O)N(c2cccc(F)c2)Cc2c(NC3CCNCC3)ncnc21`, for which the “activity change, negative = cytotoxicity” value was 1.38%.

On to `COCCCN(CCC(=O)NCc1ccc(F)cc1)C(=O)c1cc(C)oc1C`, for which the “activity change, negative = cytotoxicity” value was -6.59%.

For the compound `O=C(Nc1ccc(Cl)cc1)C1CCN(C(=O)c2ncn3c2COC(c2ccc(F)cc2)C3)CC1` (stereo unspecified), the “activity change, negative = cytotoxicity” value is -27.3%.

As for `COc1cccc([S+](=O)([O-])N2CCCC3(CC(c4cccc(C(F)(F)F)c4)=NO3)C2)c1` (stereo unspecified), the “activity change, negative = cytotoxicity” value is -20.1%.

Take `CCN1CC2(CCN(C(=O)c3cccc(N4CCOCC4)c3)CC2)OC1=O`: the “activity change, negative = cytotoxicity” value is -5.91%.

As to `O=C(c1cccnc1)N1CCC(Nc2cccnc2)C1` (stereo unspecified), the “activity change, negative = cytotoxicity” value is 3.04%.

Take `Cc1noc(C)c1[S+](=O)([O-])N1CCCC(C(=O)N2CCC(c3ccccc3)CC2)C1` (stereo unspecified): the Potency is 44.7 µM (active).

Take `O=C1CCN(C(=O)c2nccc3ccccc23)CCOCCN1`: the “activity change, negative = cytotoxicity” value was -0.481%.

For the compound `O=C(c1ccccc1F)N1CCCC2(CN[S+](=O)([O-])c3cccnc3N2)C1` (stereo unspecified), the “activity change, negative = cytotoxicity” value is -1.19%.

Take `Fc1ccc(CN2CC(Oc3ccc(F)cc3F)C2)cc1`: the “activity change, negative = cytotoxicity” value was -5.88%.

On to `CCOc1ccccc1NC(=O)CN1C(=O)C(c2ccccc2)=NC12CCCC2`, for which the Potency is 79.4 µM (active).

For the compound `O=C(NC[C@H]1O[C@@H](CO)[C@@H](O)[C@H]1N1CCOCC1)Nc1ccc(OC(F)(F)F)cc1`, the “activity change, negative = cytotoxicity” value was 4.47%.

On to `CN1CCN(C2CCOC3(CCN(S(=O)(=O)c4cn(C)cn4)CC3)C2)CC1` (stereo unspecified), for which the “activity change, negative = cytotoxicity” value was 6.96%.

Regarding `O=C(Cc1cccc(F)c1)N1CC(CNC(=O)N2CCCC2)C2(CCOCC2)C1` (stereo unspecified), the “activity change, negative = cytotoxicity” value is -9.03%.

Turning to `COCc1ccc2c(c1)c(OC(C)(C)C(=O)NC1CCC(O)CC1)nn2Cc1cccnc1` (stereo unspecified), the “activity change, negative = cytotoxicity” value was -3.5%.

As for `Cc1ccc(C2Cn3nnc(C(=O)N4CCN(C(=O)COc5cccc(C)c5)CC4)c3CO2)cc1` (stereo unspecified), the “activity change, negative = cytotoxicity” value is 11.9%.

As to `Cc1cccc(NC(=O)N2CC(Oc3ccc(-c4nc(C)no4)cc3)C2)c1`, the “activity change, negative = cytotoxicity” value was -12.5%.

In the case of `CN1CCC(N2CCC[C@H]2c2nc(-c3ccc(OC4CCCCC4)nc3)no2)CC1`, the Potency was 28.2 µM (active).

Turning to `Cc1cccc(CN2CCc3ncc(C(=O)NCc4ccccc4)n3CC2)n1`, the Potency was 100 µM (active).

As to `CCCN(CC1CCOC1)S(=O)(=O)c1ccccc1Cl` (stereo unspecified), the “activity change, negative = cytotoxicity” value was -22.3%.

On to `COc1ccc(OC)c(NC(=O)C2CCN(c3cc(C(F)(F)F)ncn3)CC2)c1`, for which the “activity change, negative = cytotoxicity” value was -13.9%.

For `O=C(NCCCc1ccccc1)c1n[nH]c2c1CN(C(=O)C1CC1)CC2`, the Potency is 11.2 µM (active).
